Test results reported in PMC12431657, “Discovery and mechanistic insights of dibenzoylmethane as a broad spectrum inhibitor of coronavirus” (PLOS Pathogens, 2025).
Structures can show the parent of a compound that is named as a salt. Where two headings read alike, the source gives them in different places. Out of some 3,300 compounds screened, about 95 (3%) showed an effect of 50% or more. The sample as a whole holds a higher share of strong results than the screen did.

Test system: HCoV-229E
Design: species or system Huh-7; HTS, protection from HCoV-229E induced cell death, luminescent cell viability (CellCounting-Lite 2.0), inhibition rate
Conditions: 24 h post infection, 1 h compound pre-incubation, 10 µM, inhibitor

SMILES | 229E Inhibition rate | 229E Inhibition rate (229E Inhibition rate, 24 h)
C=C(C)C1CC=C(C)C(O)C1 (mixture of isomers) [Carveol] | 14.5% | –
C[C@H]1CC[C@@H]2N(C1)C[C@H]1[C@@H]3C[C@H]4[C@@H](CC(=O)[C@H]5C[C@@H](O[C@@H]6O[C@H](CO)[C@@H](O)[C@H](O)[C@H]6O)CC[C@@]54C)[C@@H]3CC[C@@H]1[C@]2(C)O [Edpetiline] | 11.7% | –
COc1ccc(C(C)=O)c(O[C@@H]2O[C@H](CO[C@@H]3OC[C@H](O)[C@H](O)[C@H]3O)[C@@H](O)[C@H](O)[C@H]2O)c1 [Apiopaeonoside] | 0% | –
COC(=O)c1ccccc1O[C@@H]1O[C@H](CO[C@@H]2OC[C@@H](O)[C@H](O)[C@H]2O)[C@@H](O)[C@H](O)[C@H]1O [Gaultherin] | 45.9% | –
O[C@@H]1[C@@H](O)[C@H](OC/C=C/c2ccccc2)O[C@H](CO[C@@H]2OC[C@H](O)[C@H](O)[C@H]2O)[C@H]1O [Rosavin] | 56.6% | –
O=C1NCN(c2ccccc2)C12CCN(CCCOc1ccc(F)cc1)CC2 [Spiramide] | 51.4% | –
O=C1c2cccc(O)c2C(=O)c2c(O)cccc21 [Danthron] | 0% | –
O=C(O)c1cc(O)c2c(c1)C(=O)c1cccc(O)c1C2=O [Rhein] | 55.2% | –
Cc1cc(O)c2c(c1)C(=O)c1cccc(O)c1C2=O [Chrysophanol] | 29.5% | –
C=C1C=CC(C(C)C)CC1 (stereo not drawn) [β-Phellandrene] | 51.8% | –
CC(C)=CC[C@]12Oc3cc(O)c([C@H]4C=C(C)C[C@H](c5ccc(O)cc5O)[C@H]4C(=O)c4ccc(O)cc4O)c(O)c3C(=O)[C@@]1(O)Oc1cc(O)ccc12 [Sanggenon C] | 43.3% | –
COC(=O)C1=CO[C@@H](C)[C@H]2CN3CC[C@]4(C(=O)Nc5ccccc54)[C@@H]3C[C@H]12 [Mitraphylline] | 5.5% | –
COC(=O)C1=CO[C@@H](C)[C@H]2CN3CCc4c([nH]c5ccccc45)[C@@H]3C[C@H]12 [Ajmalicine] | 55.3% | –
COC(=O)C1=CO[C@@H](C)[C@@H]2CN3CC[C@@]4(C(=O)Nc5ccccc54)[C@@H]3C[C@H]12 [Isopteropodine] | 13.3% | –
COC(=O)[C@@H]1[C@H]2C[C@H]3c4[nH]c5ccccc5c4CCN3C[C@@H]2CC[C@@H]1O [Yohimbine] | – | 50.5%
COC(=O)[C@H]1[C@H]2C[C@H]3c4[nH]c5ccccc5c4CCN3C[C@H]2CC[C@@H]1O [Rauwolscine (hydrochloride)] | 43.9% | –
COC(=O)[C@@H]1[C@H]2C[C@H]3c4[nH]c5ccccc5c4CCN3C[C@@H]2CC[C@@H]1O [Yohimbine (Hydrochloride)] | – | 36%
Cn1cnc2c(ncn2[C@@H]2O[C@H](CO)[C@@H](O)[C@H]2O)c1=N [1-Methyladenosine] | 12.1% | –
N[C@@H](Cc1c[nH]c2ccc(O)cc12)C(=O)O [5-Hydroxytryptophan] | – | 13.7%

SMILES | 229E Inhibition rate | 229E Inhibition rate (229E Inhibition rate, 24 h)
C[N+]1(C)CCC[C@H]1C(=O)[O-] [Stachydrine hydrochloride] | – | 11.8%
C[C@H]1CC[C@]2(NC1)O[C@H]1C[C@H]3[C@@H]4CC[C@H]5C[C@@H](O)CC[C@]5(C)[C@H]4CC[C@]3(C)[C@H]1[C@@H]2C [Tomatidine (hydrochloride)] | – | 28.3%
C[C@H]1CC[C@]2(NC1)O[C@H]1C[C@H]3[C@@H]4CC[C@H]5C[C@@H](O)CC[C@]5(C)[C@H]4CC[C@]3(C)[C@H]1[C@@H]2C [Tomatidine] | – | 55.9%
C[C@@H]1CC[C@@]2(OC1)O[C@H]1C[C@H]3[C@@H]4CC[C@H]5C[C@@H](O)CC[C@]5(C)[C@H]4CC[C@]3(C)[C@H]1[C@@H]2C [Tigogenin] | 11% | –
COc1cc(-c2oc3cc(O)cc(O)c3c(=O)c2O)ccc1O [Isorhamnetin] | 7.4% | –
COc1cc2c(cc1O)CC[N+](C)(C)[C@@H]2Cc1ccc(O)cc1 [Lotusine (hydroxide)] | 0% | –
COc1cc(/C=C/C(=O)OC[C@H]2O[C@H](O[C@]3(CO)O[C@H](CO)[C@@H](O)[C@@H]3OC(=O)/C=C/c3cc(OC)c(OC)c(OC)c3)[C@H](O)[C@@H](O)[C@@H]2O)cc(OC)c1O [Tenuifoliside C] | 19.9% | –
Cc1ccc(C(=O)O)cc1 [p-Toluic acid] | 6.6% | –
CC(C)=CC(=O)C[C@H](C)c1ccc(C)cc1 [ar-Turmerone] | 53% | –
CC(=O)c1ccc(C)cc1 [4'-Methylacetophenone] | 8.7% | –
CC1=COC(=O)[C@H]2[C@@H]1CC[C@@H]2C [4aα,7α,7aα-Nepetalactone] | 8.3% | –
CC(=O)CCc1ccc(O[C@@H]2O[C@H](CO)[C@@H](O)[C@H](O)[C@H]2O)cc1 [Raspberry ketone glucoside] | 19.3% | –
C=C[C@H]1CN2CC[C@]3(C(=O)Nc4ccccc43)[C@@H]2C[C@@H]1/C(=C\OC)C(=O)OC [Corynoxeine] | 15.2% | –
CC[C@]12CCCN3CCc4c(n(c5ccccc45)C(=O)C1)[C@@H]32 [Vinburnine] | 22.5% | –
CC[C@]12CCCN3CCc4c(n(c5ccccc45)[C@@](O)(C(=O)OC)C1)[C@@H]32 [Vincamine] | 16.6% | –
CCOC(=O)C1=C[C@]2(CC)CCCN3CCc4c(n1c1ccccc41)[C@@H]32 [Vinpocetine] | 50% | –
C/C=C(/C)C(=O)O[C@H]1c2cc3c(c4c2[C@@]2(CO4)C(=O)C(OC)=C(OC)C=C2C[C@@H](C)[C@H]1C)OCO3 [Heteroclitin D] | 47.7% | –
COc1cc2oc(=O)ccc2cc1CC=C(C)C [Suberosin] | 15.6% | –

SMILES | 229E Inhibition rate | 229E Inhibition rate (229E Inhibition rate, 24 h)
COC(=O)CC[C@@H](C)[C@H]1CC[C@H]2[C@@H]3[C@H](O)C[C@@H]4C[C@H](O)CC[C@]4(C)[C@H]3C[C@H](O)[C@]12C [Methyl cholate] | 54.9% | –
COc1c(/C=C/C(=O)c2ccc(O)cc2)ccc(O)c1CC=C(C)C [Licochalcone C] | 5% | –
CC(=O)NCC(=O)O [N-Acetylglycine] | 10.2% | –
COc1c(CC=C(C)C)c(O)cc2oc(=O)c(-c3ccc(O)cc3O)cc12 [Glycycoumarin] | 5.6% | –
COc1c(CC=C(C)C)c(O)cc2oc(=O)c3c4ccc(O)cc4oc3c12 [Neoglycyrol] | 90.8% | –
CC(C)=CCc1cc2c(cc1O)oc(=O)c1c3ccc(O)cc3oc21 [Psoralidin] | 43.7% | –
C[n+]1cccc(C(=O)[O-])c1 [Trigonelline (chloride)] | – | 13.3%
C[C@@H]1C(=O)O[C@H]2C[C@@]34[C@H]5C[C@@H](C(C)(C)C)[C@]36[C@@H](OC(=O)[C@@H]6O)O[C@@]4(C(=O)O5)[C@]21O [Ginkgolide A] | 11.6% | –
CC1=C2[C@@H](OC1=O)[C@H](O)[C@]13[C@H]4C[C@@H](C(C)(C)C)[C@]15[C@@H](OC(=O)[C@@H]5O)O[C@@]23C(=O)O4 [Ginkgolide K] | 62% | –
C[C@@H]1C(=O)O[C@H]2[C@H](O)[C@@]34[C@H]5C[C@@H](C(C)(C)C)[C@]36[C@@H](OC(=O)[C@@H]6O)O[C@@]4(C(=O)O5)[C@@]12O [Ginkgolide B] | 25.6% | –
OC[C@H]1O[C@@](CO)(OC[C@@]2(OC[C@@]3(OC[C@@]4(OC[C@@]5(OC[C@@]6(OC[C@@]7(OC[C@@]8(O[C@H]9O[C@H](CO)[C@@H](O)[C@H](O)[C@H]9O)O[C@H](CO)[C@@H](O)[C@@H]8O)O[C@H](CO)[C@@H](O)[C@@H]7O)O[C@H](CO)[C@@H](O)[C@@H]6O)O[C@H](CO)[C@@H](O)[C@@H]5O)O[C@H](CO)[C@@H](O)[C@@H]4O)O[C@H](CO)[C@@H](O)[C@@H]3O)O[C@H](CO)[C@@H](O)[C@@H]2O)[C@@H](O)[C@@H]1O [Fructo-oligosaccharide DP9/GF8] | 41% | –
CCc1ccc(O)cc1O [4-Ethylresorcinol] | 19.1% | –
CC(C)=CCC1=C(O)C(=O)c2ccccc2C1=O [Lapachol] | 54.4% | –
CC(C)=CCC/C(C)=C/CC/C(C)=C/CC/C(C)=C/CC1=C(C)C(=O)c2ccccc2C1=O [Menaquinone-4] | 4.1% | –
CC(C)=CCC1=CC(=O)c2ccccc2C1=O [Deoxylapachol] | 8.4% | –
C[C@@H]1O[C@@H](O[C@H]2[C@H](O[C@H]3CC[C@@]4(C)[C@@H](CC[C@]5(C)[C@@H]4CC=C4[C@@H]6CC(C)(C)CC[C@]6(C(=O)O)CC[C@]45C)[C@]3(C)CO)OC[C@H](O)[C@@H]2O)[C@H](O)[C@H](O[C@@H]2O[C@H](CO)[C@@H](O[C@@H]3O[C@H](CO)[C@@H](O)[C@H](O)[C@H]3O)[C@H](O)[C@H]2O)[C@H]1O [Macranthoside B] | 9.3% | –
NCCc1cc(O)c(O)c(O)c1 [5-Hydroxydopamine hydrochloride] | 11.7% | –
O=P(O)(O)OC(CO)CO [β-Glycerophosphate (disodium salt hydrate)] | 11.7% | –
